Laboratory results taken from the supplement of paper PMC10849652.
The full data set covers some 8,800 targets. This sample favours those with a hit. About 0.5% of all pairs of compound and target were hits. A number with no mark means an inactive call.

compound: CN1CCN(CCOc2cc(OC3CCOCC3)c3c(Nc4c(Cl)ccc5c4OCO5)ncnc3c2)CC1 [saracatinib]; assay: log2 fold change, soluble protein after heating vs DMSO (PISA); higher = thermal stabilisation; K562 lysate, 10 uM; active = over 0.2 and 3.5 SD of the protein, either way, in both replicates (recomputed)
In short: (§1)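 Soluble protein was defined as the supernatant remaining after 21,000xg for 90 min, following pooling of heated aliquots and adjustment to 0.5% NP-40 at 4°C. Before that, crude K562 extract at 1 mg/mL protein in PBS pH 7.4 with 1 mM MgCl2 was treated with 10 μM compound for 30 min and heated for 3 min across 48°C-58°C. Quantification used TMTpro 16plex LC-MS/MS with channel sums equalised, and values are log-two fold changes in thermal stability relative to solvent controls from duplicates.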

Sequence of UniProt Q8TDX7 (Q8TDX7 whole entry, looked up): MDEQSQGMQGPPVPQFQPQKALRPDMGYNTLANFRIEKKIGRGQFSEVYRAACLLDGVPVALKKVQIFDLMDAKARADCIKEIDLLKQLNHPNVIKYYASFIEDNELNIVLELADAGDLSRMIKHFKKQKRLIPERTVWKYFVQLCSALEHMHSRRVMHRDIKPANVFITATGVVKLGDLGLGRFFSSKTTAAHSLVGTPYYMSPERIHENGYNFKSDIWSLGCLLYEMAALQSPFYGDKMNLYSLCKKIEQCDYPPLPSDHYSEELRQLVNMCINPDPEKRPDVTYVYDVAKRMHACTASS
Sequence of UniProt O95644 (O95644 whole entry, looked up): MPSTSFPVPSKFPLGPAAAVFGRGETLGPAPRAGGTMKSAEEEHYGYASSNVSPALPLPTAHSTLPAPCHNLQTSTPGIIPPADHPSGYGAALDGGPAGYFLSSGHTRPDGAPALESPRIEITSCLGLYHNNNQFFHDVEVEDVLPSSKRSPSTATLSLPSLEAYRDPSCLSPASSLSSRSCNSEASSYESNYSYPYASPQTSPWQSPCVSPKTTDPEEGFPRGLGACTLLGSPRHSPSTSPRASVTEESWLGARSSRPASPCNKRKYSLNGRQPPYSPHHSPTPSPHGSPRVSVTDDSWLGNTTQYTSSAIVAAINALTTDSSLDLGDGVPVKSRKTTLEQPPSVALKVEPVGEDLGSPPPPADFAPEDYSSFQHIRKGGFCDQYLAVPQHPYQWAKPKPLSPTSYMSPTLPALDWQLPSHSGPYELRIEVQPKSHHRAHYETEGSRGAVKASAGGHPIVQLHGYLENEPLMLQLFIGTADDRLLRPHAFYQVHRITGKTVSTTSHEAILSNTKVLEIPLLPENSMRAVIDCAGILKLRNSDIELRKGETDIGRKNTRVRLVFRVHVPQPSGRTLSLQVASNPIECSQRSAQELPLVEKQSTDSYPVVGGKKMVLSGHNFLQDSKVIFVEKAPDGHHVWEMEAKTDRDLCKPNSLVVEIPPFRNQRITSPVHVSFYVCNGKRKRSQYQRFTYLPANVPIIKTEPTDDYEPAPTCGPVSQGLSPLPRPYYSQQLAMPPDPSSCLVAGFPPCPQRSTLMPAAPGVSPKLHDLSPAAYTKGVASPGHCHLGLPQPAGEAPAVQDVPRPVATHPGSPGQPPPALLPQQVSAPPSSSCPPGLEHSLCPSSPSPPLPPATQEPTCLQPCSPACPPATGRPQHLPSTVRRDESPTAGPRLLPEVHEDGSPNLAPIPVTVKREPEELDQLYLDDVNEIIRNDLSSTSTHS
Sequence of UniProt Q9Y6C9 (Q9Y6C9 whole entry, looked up): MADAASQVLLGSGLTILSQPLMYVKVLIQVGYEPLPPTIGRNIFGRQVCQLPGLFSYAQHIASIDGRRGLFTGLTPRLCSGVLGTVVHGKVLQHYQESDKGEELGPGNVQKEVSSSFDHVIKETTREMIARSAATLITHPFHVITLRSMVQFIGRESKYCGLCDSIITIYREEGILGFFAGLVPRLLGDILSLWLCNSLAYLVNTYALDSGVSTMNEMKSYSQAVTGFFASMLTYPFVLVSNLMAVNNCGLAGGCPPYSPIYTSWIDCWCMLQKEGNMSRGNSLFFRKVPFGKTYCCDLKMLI
Sequence of UniProt Q147X3 (Q147X3 whole entry, looked up): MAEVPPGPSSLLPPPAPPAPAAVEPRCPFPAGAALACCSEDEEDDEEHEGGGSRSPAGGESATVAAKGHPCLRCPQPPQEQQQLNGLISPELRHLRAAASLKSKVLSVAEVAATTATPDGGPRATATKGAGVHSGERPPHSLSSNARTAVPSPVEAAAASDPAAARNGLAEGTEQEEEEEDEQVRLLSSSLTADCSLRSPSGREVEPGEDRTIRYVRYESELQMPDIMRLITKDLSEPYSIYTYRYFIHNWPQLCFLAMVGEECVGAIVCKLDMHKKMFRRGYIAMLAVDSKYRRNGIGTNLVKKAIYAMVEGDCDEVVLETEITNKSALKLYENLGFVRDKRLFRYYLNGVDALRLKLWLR
Sequence of UniProt Q9UDX5 (Q9UDX5 whole entry, looked up): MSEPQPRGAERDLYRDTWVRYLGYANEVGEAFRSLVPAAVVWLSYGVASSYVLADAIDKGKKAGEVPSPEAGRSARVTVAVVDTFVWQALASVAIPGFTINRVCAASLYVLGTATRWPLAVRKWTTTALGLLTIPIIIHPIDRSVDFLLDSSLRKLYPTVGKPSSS
Sequence of UniProt P52179 (P52179 whole entry, looked up): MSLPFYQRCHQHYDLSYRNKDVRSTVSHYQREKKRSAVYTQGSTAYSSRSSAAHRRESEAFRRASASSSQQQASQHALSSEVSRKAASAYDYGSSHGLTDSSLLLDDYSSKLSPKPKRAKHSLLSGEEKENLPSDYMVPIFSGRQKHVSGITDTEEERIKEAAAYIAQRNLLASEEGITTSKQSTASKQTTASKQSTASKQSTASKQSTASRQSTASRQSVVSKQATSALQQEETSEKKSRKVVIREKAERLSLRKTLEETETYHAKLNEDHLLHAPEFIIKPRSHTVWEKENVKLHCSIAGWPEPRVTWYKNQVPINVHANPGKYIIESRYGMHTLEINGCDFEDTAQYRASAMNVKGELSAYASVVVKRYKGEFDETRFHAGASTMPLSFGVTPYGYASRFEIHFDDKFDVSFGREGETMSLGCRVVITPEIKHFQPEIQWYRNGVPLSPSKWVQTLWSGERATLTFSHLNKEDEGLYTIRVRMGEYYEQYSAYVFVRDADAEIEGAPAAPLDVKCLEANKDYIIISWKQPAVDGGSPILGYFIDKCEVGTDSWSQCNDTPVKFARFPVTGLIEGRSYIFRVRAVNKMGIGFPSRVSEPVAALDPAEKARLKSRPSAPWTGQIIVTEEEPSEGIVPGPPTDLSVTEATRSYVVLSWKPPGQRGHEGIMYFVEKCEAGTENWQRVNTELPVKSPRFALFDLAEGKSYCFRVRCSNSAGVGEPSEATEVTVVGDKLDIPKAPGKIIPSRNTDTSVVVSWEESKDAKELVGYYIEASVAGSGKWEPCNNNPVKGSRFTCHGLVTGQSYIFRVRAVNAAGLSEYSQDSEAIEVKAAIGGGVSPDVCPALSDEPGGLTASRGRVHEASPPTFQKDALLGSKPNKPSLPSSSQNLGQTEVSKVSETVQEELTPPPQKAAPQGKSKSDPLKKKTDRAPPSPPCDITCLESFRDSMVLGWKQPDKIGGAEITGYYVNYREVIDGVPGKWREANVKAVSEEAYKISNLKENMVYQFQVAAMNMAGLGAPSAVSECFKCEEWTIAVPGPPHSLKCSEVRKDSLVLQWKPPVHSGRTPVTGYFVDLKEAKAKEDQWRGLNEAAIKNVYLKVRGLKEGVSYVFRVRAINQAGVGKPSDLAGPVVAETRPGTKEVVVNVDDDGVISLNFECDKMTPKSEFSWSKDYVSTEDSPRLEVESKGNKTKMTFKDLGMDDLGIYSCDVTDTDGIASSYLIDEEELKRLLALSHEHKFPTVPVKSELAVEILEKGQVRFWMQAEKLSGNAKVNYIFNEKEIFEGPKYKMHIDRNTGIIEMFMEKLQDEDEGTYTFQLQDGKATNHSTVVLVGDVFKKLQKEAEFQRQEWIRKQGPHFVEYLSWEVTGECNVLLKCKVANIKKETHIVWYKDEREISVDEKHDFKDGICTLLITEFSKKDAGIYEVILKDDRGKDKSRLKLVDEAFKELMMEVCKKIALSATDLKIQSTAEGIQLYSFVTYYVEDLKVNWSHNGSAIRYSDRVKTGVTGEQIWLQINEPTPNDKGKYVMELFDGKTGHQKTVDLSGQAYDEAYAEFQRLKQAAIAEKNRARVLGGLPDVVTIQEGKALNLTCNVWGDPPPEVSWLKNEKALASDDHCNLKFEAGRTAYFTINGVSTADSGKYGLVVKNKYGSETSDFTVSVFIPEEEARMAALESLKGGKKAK
Sequence of UniProt Q9Y314 (Q9Y314 whole entry, looked up): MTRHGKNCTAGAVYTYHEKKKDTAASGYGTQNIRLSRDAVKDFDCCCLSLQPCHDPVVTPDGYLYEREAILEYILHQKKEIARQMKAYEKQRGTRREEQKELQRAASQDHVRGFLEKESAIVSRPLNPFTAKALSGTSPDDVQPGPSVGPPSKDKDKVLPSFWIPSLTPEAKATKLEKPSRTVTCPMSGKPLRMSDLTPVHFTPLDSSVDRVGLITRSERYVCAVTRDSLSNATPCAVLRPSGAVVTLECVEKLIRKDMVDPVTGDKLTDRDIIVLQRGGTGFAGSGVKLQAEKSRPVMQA
Sequence of UniProt Q13469 (Q13469 whole entry, looked up): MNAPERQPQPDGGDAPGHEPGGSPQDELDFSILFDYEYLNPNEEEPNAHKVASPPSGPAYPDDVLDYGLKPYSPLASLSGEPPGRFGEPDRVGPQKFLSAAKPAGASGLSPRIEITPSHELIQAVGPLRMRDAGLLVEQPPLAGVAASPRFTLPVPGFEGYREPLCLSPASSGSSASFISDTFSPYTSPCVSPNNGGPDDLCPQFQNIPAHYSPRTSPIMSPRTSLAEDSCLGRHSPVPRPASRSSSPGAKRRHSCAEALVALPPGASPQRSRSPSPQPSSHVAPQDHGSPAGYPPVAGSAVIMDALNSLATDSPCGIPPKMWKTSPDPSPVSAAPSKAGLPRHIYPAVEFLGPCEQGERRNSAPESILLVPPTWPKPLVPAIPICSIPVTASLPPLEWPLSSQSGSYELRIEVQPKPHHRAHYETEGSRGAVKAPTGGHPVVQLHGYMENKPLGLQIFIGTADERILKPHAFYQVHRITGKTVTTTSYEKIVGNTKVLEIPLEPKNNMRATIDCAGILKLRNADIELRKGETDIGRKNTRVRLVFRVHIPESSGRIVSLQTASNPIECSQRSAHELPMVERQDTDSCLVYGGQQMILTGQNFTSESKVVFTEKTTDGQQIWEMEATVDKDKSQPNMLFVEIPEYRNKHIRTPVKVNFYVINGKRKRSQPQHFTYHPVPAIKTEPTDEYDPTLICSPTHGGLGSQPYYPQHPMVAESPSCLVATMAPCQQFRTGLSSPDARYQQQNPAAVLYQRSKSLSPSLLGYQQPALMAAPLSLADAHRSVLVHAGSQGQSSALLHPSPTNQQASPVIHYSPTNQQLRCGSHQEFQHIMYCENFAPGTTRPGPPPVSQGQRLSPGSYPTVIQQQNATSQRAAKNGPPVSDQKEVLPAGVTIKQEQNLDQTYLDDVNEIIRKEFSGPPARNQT

NAA30 (UniProt Q147X3) was tested. Which log2 fold change did it give?
Its log2 fold change is -0.003.

With NUDT5 (UniProt Q9UKK9) as the target, how does the log2 fold change read?
The log2 fold change was -0.022.

For NOSIP (UniProt Q9Y314), which log2 fold change is on record?
Its log2 fold change is 0.008.

For MTFP1 (UniProt Q9UDX5), which log2 fold change is on record?
The log2 fold change was -0.042.

NFATC1 (UniProt O95644) was tested. Which log2 fold change did it give?
The log2 fold change was 0.042.

Which log2 fold change does the source give for MYOM1 (UniProt P52179) here?
The log2 fold change was -0.086.

How did the log2 fold change turn out when MTCH2 (UniProt Q9Y6C9) was run?
The log2 fold change was -0.011.

With PAK1 (UniProt Q13153) as the target, how does the log2 fold change read?
The log2 fold change was 0.

For NFATC2 (UniProt Q13469), which log2 fold change is on record?
Its log2 fold change is 0.014.

Which log2 fold change does the source give for NOC2L (UniProt Q9Y3T9) here?
The log2 fold change was -0.078.

How did the log2 fold change turn out when NEK7 (UniProt Q8TDX7) was run?
The log2 fold change was 0.013.

compound: CN1CCN(c2nc(C3=C(c4c[nH]c5ccccc45)C(=O)NC3=O)c3ccccc3n2)CC1 [sotrastaurin]; assay: as above
In short: as §1

For ORC2 (UniProt Q13416), which log2 fold change is on record?
Its log2 fold change is 0.049.

How did the log2 fold change turn out when NIPSNAP3A (UniProt Q9UFN0) was run?
Its log2 fold change is 0.021.

How did the log2 fold change turn out when N6AMT1 (UniProt Q9Y5N5) was run?
The log2 fold change was 0.038.

Which log2 fold change does the source give for OTUD7B (UniProt Q6GQQ9) here?
The log2 fold change was -0.011.

MSH2 (UniProt P43246) was tested. Which log2 fold change did it give?
Its log2 fold change is 0.032.

For MRPL53 (UniProt Q96EL3), which log2 fold change is on record?
The log2 fold change was -0.021.

NFKBIE (UniProt O00221) was tested. Which log2 fold change did it give?
Its log2 fold change is -0.025.

Which log2 fold change does the source give for NCAPH2 (UniProt Q6IBW4) here?
The log2 fold change was 0.03.

With MRPS18A isoform 2 (UniProt Q9NVS2) as the target, how does the log2 fold change read?
Its log2 fold change is 0.036.

Which log2 fold change does the source give for NOB1 (UniProt Q9ULX3) here?
Its log2 fold change is -0.009.

For NCAPG2 (UniProt Q86XI2), which log2 fold change is on record?
Its log2 fold change is 0.027.

NUMB (UniProt P49757) was tested. Which log2 fold change did it give?
Its log2 fold change is -0.134.

With OARD1 (UniProt Q9Y530) as the target, how does the log2 fold change read?
Its log2 fold change is 0.002.

NF1 (UniProt P21359) was tested. Which log2 fold change did it give?
Its log2 fold change is -0.029.

NTMT1 (UniProt Q9BV86) was tested. Which log2 fold change did it give?
The log2 fold change was 0.056.

Which log2 fold change does the source give for MYD88 isoform 6 (UniProt Q99836) here?
Its log2 fold change is 0.05.

With NUSAP1 (UniProt Q9BXS6) as the target, how does the log2 fold change read?
Its log2 fold change is -0.001.

With MVB12A (UniProt Q96EY5) as the target, how does the log2 fold change read?
The log2 fold change was 0.01.

With NAT1 (UniProt P18440) as the target, how does the log2 fold change read?
Its log2 fold change is 0.078.

How did the log2 fold change turn out when MSH3 (UniProt P20585) was run?
The log2 fold change was 0.039.

For NCK1 (UniProt P16333), which log2 fold change is on record?
Its log2 fold change is 0.014.

For NGLY1 (UniProt Q96IV0), which log2 fold change is on record?
Its log2 fold change is 0.024.

How did the log2 fold change turn out when NOA1 (UniProt Q8NC60) was run?
The log2 fold change was 0.037.

For NUB1 (UniProt Q9Y5A7), which log2 fold change is on record?
The log2 fold change was 0.021.

NAA30 (UniProt Q147X3) was tested. Which log2 fold change did it give?
The log2 fold change was 0.045.

How did the log2 fold change turn out when NUDT5 (UniProt Q9UKK9) was run?
Its log2 fold change is 0.034.

With NOSIP (UniProt Q9Y314) as the target, how does the log2 fold change read?
Its log2 fold change is -0.014.

With MTFP1 (UniProt Q9UDX5) as the target, how does the log2 fold change read?
The log2 fold change was 0.004.

NFATC1 (UniProt O95644) was tested. Which log2 fold change did it give?
The log2 fold change was 0.

Which log2 fold change does the source give for MYOM1 (UniProt P52179) here?
Its log2 fold change is -0.163.

MTCH2 (UniProt Q9Y6C9) was tested. Which log2 fold change did it give?
The log2 fold change was 0.022.

Which log2 fold change does the source give for PAK1 (UniProt Q13153) here?
The log2 fold change was -0.054.

With NFATC2 (UniProt Q13469) as the target, how does the log2 fold change read?
Its log2 fold change is -0.016.

How did the log2 fold change turn out when NOC2L (UniProt Q9Y3T9) was run?
The log2 fold change was 0.05.

Which log2 fold change does the source give for NEK7 (UniProt Q8TDX7) here?
Its log2 fold change is 0.04.
